Screening data: PubChem, several laboratories
DAX1 inh-1: NR0B1 (DAX1) inhibition | 0.99% of 340,000 active | inhibition, % at 6.75 µM | HEK293 Gal4-DAX1 luciferase reporter, luminescence;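 active = inhibition above the mean over all tested compounds plus 3 SD, cut at about 4.2% in these data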;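 also: 0% = DAX1-transfected cells with DMSO and 100% = empty-vector control cells with DMSO; inhibition shows as a rise in luminescence from relieved DAX1 repression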
hcDAF-12 act: activators of H. contortus DAF-12 nuclear receptor; HEK293 hcDAF-12 lit1-tk-luc reporter, luminescence; 0% DMSO, 100% Δ7-dafachronic acid; activation, % at 6.8 µM; 1.4% of 370,000 active; AID 652067;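 active = activation above the mean of all tested compounds plus 3 SD, cut at about 5.5% in these data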;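 also: 100% = response to 3 µM Δ7-dafachronic acid high control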
Rev-erbA mod: modulates human Rev-erb alpha binding to DNA; P20393; Rev-erbα–FITC-DNA binding, fluorescence polarization, 90 min; activity, % at 10 µM; 0.79% of 370,000 active; AID 1259318;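 active = activity above about 14%, limit read from the data; passing the limit was not always enough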;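 also: 0% = DMSO wells with 35 nM protein and 100% = DMSO wells with 750 nM protein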
Target sequence (P20393 whole entry, looked up): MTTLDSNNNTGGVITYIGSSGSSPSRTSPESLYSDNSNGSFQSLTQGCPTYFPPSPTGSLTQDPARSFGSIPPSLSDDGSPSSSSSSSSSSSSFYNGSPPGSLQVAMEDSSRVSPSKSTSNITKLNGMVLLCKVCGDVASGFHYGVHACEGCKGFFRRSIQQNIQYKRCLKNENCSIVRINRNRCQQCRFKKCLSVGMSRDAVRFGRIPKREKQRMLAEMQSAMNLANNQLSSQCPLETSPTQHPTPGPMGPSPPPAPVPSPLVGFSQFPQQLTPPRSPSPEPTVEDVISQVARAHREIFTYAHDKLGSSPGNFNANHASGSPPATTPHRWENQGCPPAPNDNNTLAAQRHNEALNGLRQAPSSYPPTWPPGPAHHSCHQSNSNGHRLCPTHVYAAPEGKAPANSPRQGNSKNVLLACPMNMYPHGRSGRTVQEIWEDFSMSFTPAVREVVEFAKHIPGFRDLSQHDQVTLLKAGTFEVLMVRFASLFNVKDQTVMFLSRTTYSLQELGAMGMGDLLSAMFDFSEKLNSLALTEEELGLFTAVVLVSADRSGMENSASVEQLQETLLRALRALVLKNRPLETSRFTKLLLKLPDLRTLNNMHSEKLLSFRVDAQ
hgDAF-12 ag: hgDAF-12 agonism, primary luciferase screen | HEK293 GAL4-hgDAF12 UAS-luciferase reporter, agonist luminescence; normalized to butyrate control | activation, % at 6.8 µM | 1.8% of 370,000 active;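 active = activation above a cutoff set at the mean of all screened compounds plus 3 SD, cut at about 10% in these data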;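 also: 0% = DMSO wells and 100% = sodium butyrate wells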
DAX1 inh-2: blocks DAX1 repression of SF-1 activated StAR promoter; HEK293T StAR-luciferase reporter, SF-1/DAX-1 repression relief; inhibition, % at 6.8 µM; 1.1% of 370,000 active; AID 652010;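 active = inhibition above the mean over all tested compounds plus 3 SD, cut at about 3.6% in these data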;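 also: 0% = DAX-1 cells with DMSO and 100% = cells lacking DAX-1 with DMSO; higher inhibition means more luminescence from relief of DAX-1 repression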
ssDAF-12 act: activates DAF-12 receptor from parasite S. stercoralis; activation, % at 6.8 µM; 1% of 370,000 active; HEK293 ssDAF-12/GRIP1 lit1-tk-luc reporter, luminescence; % of 3 µM dafachronic acid response; AID 652126;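 active = activation above the mean over all tested compounds plus 3 SD, cut at about 0.9% in these data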;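 also: 0% = DMSO-only wells and 100% = 3 µM delta7-dafachronic acid wells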
* hit, by the source's call; nt = no result shown. Most compounds without a hit are left out; they make up all but 4.8% or so of the library.

SMILES	DAX1 inh-1	hcDAF-12 act	Rev-erbA mod	hgDAF-12 ag	DAX1 inh-2	ssDAF-12 act
O=C(COc1ccc(F)cc1Br)N1CCc2ccccc21	2	1	0	11*	3	0
CS(=O)(=O)NCCNc1ccc(Cl)cc1[N+](=O)[O-]	0	0	8	-3	0	-2
Nc1nc2c(ncn2[C@@H]2O[C@H](C(=O)NCC3CCCCC3)[C@@H](O)[C@H]2O)c(=O)[nH]1	nt	-1	-1	1	-1	0
COc1ccc(Nc2n[nH]c(N)c2C(N)=O)cc1	14*	0	-6	-2	1	-2
CCn1nc(C)c(Br)c1-c1nc(-c2ccc(C)cc2)no1	nt	3	1	0	0	1.0*
Cc1cc(N2CCCCC2C)nc(-c2ccccc2O)n1 (stereo unspecified)	4.4*	0	3	2	0	-1
Cc1ccccc1-c1nnc(SCC(=O)N2CCCC2)o1	0	1	-2	11*	1	0
COc1cccc(C2NC(=S)NC(C)=C2C(C)=O)c1 (stereo unspecified)	nt	0	-1	-2	1	-1
O=C(CNC(=S)N(CCCN1CCOCC1)Cc1cccs1)NCc1ccccc1	0	-1	5	-2	0	-1
CC(C)(C)c1ccc(C(=O)NCc2ccccc2)cc1	2	2	2	10	2	-1
CCN=c1scc(-c2ccco2)n1/N=C/c1ccc(O)cc1	0	1	2	5	2	-1
O=C(NNC1CCN(Cc2ccccc2)CC1)c1ccccc1	0	-1	-1	11*	3	0
COc1cccc(Cn2cc(COC(=O)N(C)Cc3ccccc3)nn2)c1	nt	-2	4	-1	-1	-1
O=C(Nc1ccc2c(c1)OCCO2)c1cnn(-c2ccccc2)n1	0	1	0	10	4.2*	0
COC(=O)c1ccc2nc(-c3cccc(Br)c3)c(Cc3ccsc3)n2c1	nt	0	-5	0	3.8*	-1
COc1ccc(C(C(=O)N(C)C2CCCC2)N(Cc2ccc(F)cc2)C(=O)c2cc(C)[nH]n2)cc1OC (stereo unspecified)	nt	-1	5	2	0	-2
COc1ccc(C(=O)NCC(=O)OCC(=O)Nc2sccc2C#N)cc1OC	6.4*	4	-2	5	1	1.1*
O=[N+]([O-])c1ccc(C(O)CSC(=S)N2CCCCC2)cc1 (stereo unspecified)	5.4*	1	0	7	0	0
Clc1ccc(Cl)c(-c2nc(-c3ccncc3)no2)c1	1	3	17	1	0	-1
Cc1nn(C)c(C)c1CNC(=O)Nc1ccc(Cl)cc1	2	1	3	7	3	-1
CCN1CCN(Cc2ccc(NC(=O)Nc3ccc(OC)cc3)cc2)CC1	4.3*	0	-2	9	0	-1
Cn1c(NCc2c(O)ccc3ccccc23)nc2ccccc21	-1	0	7	1	0	-1
CCC(C)(C(=O)NC1CCCCC1)N(Cc1cccs1)C(=O)c1ccccn1 (stereo unspecified)	1	0	-4	-2	0	-1
Cc1cccc(NC(=O)Cn2nnc3ccccc32)c1	4.7*	3	-1	9	3	0
Cc1occc1-c1nnc(SCC(=O)Nc2ccccn2)o1	1	2	-6	6	3.7*	-1
SMILES	DAX1 inh-1	hcDAF-12 act	Rev-erbA mod	hgDAF-12 ag	DAX1 inh-2	ssDAF-12 act
COC(=O)c1cnn(-c2nc3c(C)cccc3s2)c1C	1	5.9*	19	2	0	0
Cc1ccc(S(=O)(=O)Cc2ccc(C(=O)N3CCC(C(N)=O)CC3)o2)cc1	0	2	3	0	-1	-1
Cn1nccc1C(=O)N1CCc2c([nH]c3ccccc23)C1c1ccc(F)cc1 (stereo unspecified)	0	1	-2	1	0	1.0*
Cc1ccccc1C(=O)N1CCC(Oc2cccnc2)CC1	nt	-2	2	0	1	0
NC(=O)C1CCCN(Cc2ccc3ccccc3c2)C1 (stereo unspecified)	5.1*	-1	-3	-2	-1	-1
COC(=O)C1CN(Cc2cn(CCC3OCCO3)nn2)CCS(=O)(=O)N1Cc1ccc(OC)cc1 (stereo unspecified)	nt	-1	0	0	0	-1
O=C(Cc1c(F)cccc1Cl)NCc1cccnc1	1	5.6*	3	3	0	0
COC(=O)[C@]12C[C@H](CC(=O)N3CCC(c4ccccc4)CC3)C(=O)N(Cc3ccc(Cl)cc3Cl)C1=C[C@H](C(C)(C)C)O[C@@H]2C	nt	-1	6	-3	0	1.1*
COc1ccc(Cc2c(C)nc(N)nc2Cl)cc1	0	-1	2	-1	0	1.7*
O=C(NC1CCCCC1)c1cc2nc3c(c(C(F)(F)F)n2n1)CCCC3	0	0	1	3	1	-1
CN(C)c1ccc(N=Nc2ccc(S(N)(=O)=O)cc2)cc1	3	4	-27	11*	2	0
Nc1[nH]n(-c2ccccc2)c(=O)c1N=Nc1ccc(F)cc1	nt	3	-4	9	3	0
CCC1CCc2sc(C(=O)Nc3cc(S(=O)(=O)N4CCOCC4)ccc3OC)cc2C1 (stereo unspecified)	nt	0	-13	2	nt	-1
Cc1ccc(NC(=O)N2CCC(N(C)CCC(C)C)CC2)cc1F	nt	0	-4	1	-1	-1
Cc1c(C(=O)NNC(=O)c2ccccc2O)oc2ccccc12	-1	5.8*	6	7	2	1
Cc1cccc(NC(=O)CSc2nnc(-c3ccncc3)n2C)c1	0	-1	-4	12*	0	-1
CCOC(=O)NC1(NCC(C)C)Oc2ccccc2O1	4.4*	0	-4	-1	0	-1
C[C@@H]1Cc2cc(O)cc(O)c2C(=O)O1	nt	-1	5	2	0	0
COc1ccccc1/C=C/CN1CCOCC1	0	nt	3	nt	nt	nt
CN1CCN(c2nc(-c3ccccc3Cl)nc3ccccc23)CC1	0	0	5	4	0	-1
